{"source": "PubChem BioAssay (EPA / NIEHS)", "note": "Active and inactive are the calls of the source. Rule for the calls: active = hit-call score of the fitted dose curve at least 0.9, where 1 is the maximum; inactive = score below 0.9.", "data": [{"read-out": "solute carrier (SLC22A1), SLC22A1 (gene 6580)", "assay": "LTEA_HepaRG_SLC22A1: Life Technologies and Expression Analysis (LTEA) Assay for solute carrier (SLC22A1) using HepaRG (AID 2283524)", "settings": "mRNA level, 48 h; actives raise or lower the signal", "procedure,_shortened": "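HepaRG (human liver line), 48 h dosing in serum-free induction medium; 8 conc., half-log down from 100 uM, 0.5% DMSO vehicle, duplicates. Endpoint: SLC22A1 mRNA, qRT-PCR, housekeeping-normalized; gain/loss fit vs DMSO.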", "values": [{"smiles": "CCCCCc1ccc(N)cc1", "outcome": "inactive"}, {"smiles": "Cc1c2ccccc2c(C)c2c1ccc1ccccc12", "AC50": "41.2 µM (active)"}, {"smiles": "O=CCCCC=O", "outcome": "inactive"}, {"smiles": "Cc1cn([C@H]2C[C@H](N=[N+]=[N-])[C@@H](CO)O2)c(=O)[nH]c1=O", "outcome": "inactive"}, {"smiles": "Cc1occc1C(=O)Nc1ccc(C(=O)N2CCC(F)(F)/C(=C\\C(=O)N3CCC(N4CCCCC4)CC3)c3ccccc32)cc1", "AC50": "32.2 µM (active)"}, {"smiles": "OC12N=C(c3ccccc3)SC1Cc1cc(Cl)ccc12", "note": "(stereo unspecified)", "AC50": "40.5 µM (active)"}, {"smiles": "CC(C)(O)c1ccc(CNC(=O)c2cccnc2Oc2ccc3nonc3c2)cc1", "outcome": "inactive"}, {"smiles": "O=C1CCC(C2CCCCC2)CC1", "outcome": "inactive"}, {"smiles": "NCc1cccc(C2CCN(C(=O)c3ccc(C#Cc4ccccc4F)o3)CC2)c1", "AC50": "92.6 µM (active)"}, {"smiles": "c1ccc2ccccc2c1", "outcome": "inactive"}, {"smiles": "O=C(O)Cn1c(=O)n(Cc2ccc(Br)cc2F)c(=O)c2ccc(Cl)cc21", "outcome": "inactive"}, {"smiles": "C[C@]12CC[C@@H]3c4ccc(O)cc4CC[C@H]3[C@@H]1CCC2=O", "AC50": "33.3 µM (active)"}, {"smiles": "OCCO", "outcome": "inactive"}, {"smiles": "COc1cc(C(=O)NC2CCN(C)CC2)ccc1Nc1ncc2c(n1)N(C1CCCC1)CC(F)(F)C(=O)N2C", "AC50": "5.56 µM (active)"}, {"smiles": "O=C(OCCCCCCOC(=O)c1ccccc1)c1ccccc1", "outcome": "inactive"}, {"smiles": "Cc1ncc(CO)c(CO)c1O", "outcome": "inactive"}, {"smiles": "COc1ccc2cc(S(=O)(=O)N[C@H](CC(=O)N[C@H](Cc3ccc(CN4[C@H](C)CCC[C@@H]4C)cc3)C(=O)N(C)C(C)C)c3ccc4c(c3)OCO4)ccc2c1", "AC50": "26.4 µM (active)"}, {"smiles": "O=C(Nc1ccc(Cl)cc1)Nc1ccc(Cl)c(Cl)c1", "AC50": "17.4 µM (active)"}, {"smiles": "Cc1cc(F)ccc1-c1cc(N2CC[C@@H](O)[C@H]2CO)ncc1N(C)C(=O)C(C)(C)c1cc(C(F)(F)F)cc(C(F)(F)F)c1", "AC50": "20.7 µM (active)"}, {"smiles": "Cc1cccc2ccccc12", "outcome": "inactive"}, {"smiles": "CC1(C)NC(=O)N(c2ccc([N+](=O)[O-])c(C(F)(F)F)c2)C1=O", "AC50": "74.3 µM (active)"}, {"smiles": "CCCCCCCCN(C)CCCCCCCC", "outcome": "inactive"}, {"smiles": "CO[C@H]1/C=C/O[C@@]2(C)Oc3c(C)c(O)c4c(O)c(c(/C=N/N5CCN(C)CC5)c(O)c4c3C2=O)NC(=O)/C(C)=C\\C=C\\[C@H](C)[C@H](O)[C@@H](C)[C@@H](O)[C@@H](C)[C@H](OC(C)=O)[C@@H]1C", "outcome": "inactive"}, {"smiles": "Cc1cc2c(cc1C(F)(F)F)N(C(=O)Nc1ccc(Oc3cccnc3C)nc1)CC2", "AC50": "30.1 µM (active)"}, {"smiles": "O=c1c(-c2ccc(O)cc2)coc2cc(O)cc(O)c12", "outcome": "inactive"}, {"smiles": "Oc1ccc2ccccc2c1", "outcome": "inactive"}, {"smiles": "O=C(O)Cc1cc(I)c(Oc2ccc(O)c(I)c2)c(I)c1", "AC50": "78.8 µM (active)"}, {"smiles": "CC(C)(C)c1csc(-c2cc3cc(OCc4ccccc4CC(=O)O)ccc3o2)n1", "AC50": "25 µM (active)"}, {"smiles": "CC[C@@H]1C[C@H](N(Cc2cc(C(F)(F)F)cc(C(F)(F)F)c2)C(C)=O)c2cc(C(F)(F)F)ccc2N1C(=O)OC(C)C", "outcome": "inactive"}, {"smiles": "CC[C@H](NC(=O)c1cc(F)ccc1NS(=O)(=O)c1cccc2cccnc12)c1ccccc1", "AC50": "50.8 µM (active)"}, {"smiles": "CCCC(=O)OCCC(C)C", "outcome": "inactive"}, {"smiles": "O=c1ccc2ccccc2o1", "outcome": "inactive"}, {"smiles": "Clc1ccccc1C(c1ccccc1)(c1ccccc1)n1ccnc1", "AC50": "23.1 µM (active)"}, {"smiles": "CCN(Cc1cccc(S(=O)(=O)O)c1)c1ccc(C(=C2C=CC(=[N+](CC)Cc3cccc(S(=O)(=O)O)c3)C=C2)c2ccccc2S(=O)(=O)[O-])cc1", "outcome": "inactive"}, {"smiles": "CCN(CC)C(=O)c1cc(S(=O)(=O)Cc2ccccc2)c(N2CCC(c3ccccc3)CC2)cc1N(CC)CCN(C)C", "outcome": "inactive"}, {"smiles": "O=C1O[C@H]([C@@H](O)CO)C(O)=C1O", "outcome": "inactive"}, {"smiles": "O=c1[nH]sc2ccccc12", "outcome": "inactive"}, {"smiles": "CC(C)(c1cc(Br)c(O)c(Br)c1)c1cc(Br)c(O)c(Br)c1", "AC50": "53.4 µM (active)"}]}, {"read-out": "Pyruvate Dehydrogenase Kinase 4 (PDK4), PDK4 (gene 5166)", "assay": "LTEA_HepaRG_PDK4: Life Technologies and Expression Analysis (LTEA) Assay for Pyruvate Dehydrogenase Kinase 4 (PDK4) using HepaRG (AID 2283525)", "settings": "mRNA level, 48 h; actives raise or lower the signal", "procedure,_shortened": "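In this multiplexed human HepaRG expression assay, cells are treated 48 h with test chemicals across an eight-point range starting at 100 uM. PDK4 mRNA changes, normalized to ACTB/GAPDH/POLR2A, are fitted in both directions relative to vehicle.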", "values": [{"smiles": "CCCCCc1ccc(N)cc1", "outcome": "inactive"}, {"smiles": "Cc1c2ccccc2c(C)c2c1ccc1ccccc12", "AC50": "56.6 µM (active)"}, {"smiles": "O=CCCCC=O", "outcome": "inactive"}, {"smiles": "Cc1cn([C@H]2C[C@H](N=[N+]=[N-])[C@@H](CO)O2)c(=O)[nH]c1=O", "outcome": "inactive"}, {"smiles": "Cc1occc1C(=O)Nc1ccc(C(=O)N2CCC(F)(F)/C(=C\\C(=O)N3CCC(N4CCCCC4)CC3)c3ccccc32)cc1", "AC50": "50.3 µM (active)"}, {"smiles": "OC12N=C(c3ccccc3)SC1Cc1cc(Cl)ccc12", "note": "(stereo unspecified)", "AC50": "8.96 µM (active)"}, {"smiles": "CC(C)(O)c1ccc(CNC(=O)c2cccnc2Oc2ccc3nonc3c2)cc1", "outcome": "inactive"}, {"smiles": "O=C1CCC(C2CCCCC2)CC1", "outcome": "inactive"}, {"smiles": "NCc1cccc(C2CCN(C(=O)c3ccc(C#Cc4ccccc4F)o3)CC2)c1", "AC50": "64.9 µM (active)"}, {"smiles": "c1ccc2ccccc2c1", "outcome": "inactive"}, {"smiles": "O=C(O)Cn1c(=O)n(Cc2ccc(Br)cc2F)c(=O)c2ccc(Cl)cc21", "AC50": "38.8 µM (active)"}, {"smiles": "C[C@]12CC[C@@H]3c4ccc(O)cc4CC[C@H]3[C@@H]1CCC2=O", "outcome": "inactive"}, {"smiles": "OCCO", "outcome": "inactive"}, {"smiles": "COc1cc(C(=O)NC2CCN(C)CC2)ccc1Nc1ncc2c(n1)N(C1CCCC1)CC(F)(F)C(=O)N2C", "AC50": "22.2 µM (active)"}, {"smiles": "O=C(OCCCCCCOC(=O)c1ccccc1)c1ccccc1", "outcome": "inactive"}, {"smiles": "Cc1ncc(CO)c(CO)c1O", "outcome": "inactive"}, {"smiles": "COc1ccc2cc(S(=O)(=O)N[C@H](CC(=O)N[C@H](Cc3ccc(CN4[C@H](C)CCC[C@@H]4C)cc3)C(=O)N(C)C(C)C)c3ccc4c(c3)OCO4)ccc2c1", "AC50": "86.6 µM (active)"}, {"smiles": "O=C(Nc1ccc(Cl)cc1)Nc1ccc(Cl)c(Cl)c1", "AC50": "27 µM (active)"}, {"smiles": "Cc1cc(F)ccc1-c1cc(N2CC[C@@H](O)[C@H]2CO)ncc1N(C)C(=O)C(C)(C)c1cc(C(F)(F)F)cc(C(F)(F)F)c1", "outcome": "inactive"}, {"smiles": "Cc1cccc2ccccc12", "outcome": "inactive"}, {"smiles": "CC1(C)NC(=O)N(c2ccc([N+](=O)[O-])c(C(F)(F)F)c2)C1=O", "AC50": "80.1 µM (active)"}, {"smiles": "CCCCCCCCN(C)CCCCCCCC", "outcome": "inactive"}, {"smiles": "CO[C@H]1/C=C/O[C@@]2(C)Oc3c(C)c(O)c4c(O)c(c(/C=N/N5CCN(C)CC5)c(O)c4c3C2=O)NC(=O)/C(C)=C\\C=C\\[C@H](C)[C@H](O)[C@@H](C)[C@@H](O)[C@@H](C)[C@H](OC(C)=O)[C@@H]1C", "outcome": "inactive"}, {"smiles": "Cc1cc2c(cc1C(F)(F)F)N(C(=O)Nc1ccc(Oc3cccnc3C)nc1)CC2", "outcome": "inactive"}, {"smiles": "O=c1c(-c2ccc(O)cc2)coc2cc(O)cc(O)c12", "outcome": "inactive"}, {"smiles": "Oc1ccc2ccccc2c1", "outcome": "inactive"}, {"smiles": "O=C(O)Cc1cc(I)c(Oc2ccc(O)c(I)c2)c(I)c1", "AC50": "0.00367 µM (active)"}, {"smiles": "CC(C)(C)c1csc(-c2cc3cc(OCc4ccccc4CC(=O)O)ccc3o2)n1", "AC50": "12 µM (active)"}, {"smiles": "CC[C@@H]1C[C@H](N(Cc2cc(C(F)(F)F)cc(C(F)(F)F)c2)C(C)=O)c2cc(C(F)(F)F)ccc2N1C(=O)OC(C)C", "outcome": "inactive"}, {"smiles": "CC[C@H](NC(=O)c1cc(F)ccc1NS(=O)(=O)c1cccc2cccnc12)c1ccccc1", "outcome": "inactive"}, {"smiles": "CCCC(=O)OCCC(C)C", "outcome": "inactive"}, {"smiles": "O=c1ccc2ccccc2o1", "outcome": "inactive"}, {"smiles": "Clc1ccccc1C(c1ccccc1)(c1ccccc1)n1ccnc1", "AC50": "28.3 µM (active)"}, {"smiles": "CCN(Cc1cccc(S(=O)(=O)O)c1)c1ccc(C(=C2C=CC(=[N+](CC)Cc3cccc(S(=O)(=O)O)c3)C=C2)c2ccccc2S(=O)(=O)[O-])cc1", "outcome": "inactive"}, {"smiles": "CCN(CC)C(=O)c1cc(S(=O)(=O)Cc2ccccc2)c(N2CCC(c3ccccc3)CC2)cc1N(CC)CCN(C)C", "outcome": "inactive"}, {"smiles": "O=C1O[C@H]([C@@H](O)CO)C(O)=C1O", "outcome": "inactive"}, {"smiles": "O=c1[nH]sc2ccccc12", "outcome": "inactive"}, {"smiles": "CC(C)(c1cc(Br)c(O)c(Br)c1)c1cc(Br)c(O)c(Br)c1", "AC50": "88.9 µM (active)"}]}]}
